Pol beta inh: qHTS Assay for Inhibitors of DNA Polymerase Beta; P06746; Pol beta primer extension/strand displacement, fluorescence kinetic; Potency, µM (top dose mostly 114 µM), for inactives: top-dose activity change, negative = inhibition, most hits filed as inhibitors; 1.3% of 340,000 active; further: on the % scale 0 is the no-effect control and ±100 the full control effect
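10 nM enzyme + cpd, 15 min RT; start with substrate 50 nM final; read 0 min and after 10 min RT. Corrected, normalized data; 4-parameter Hill curve fit.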
WRN helicase inh: qHTS for Inhibitors of WRN Helicase; Bifunctional 3'-5' exonuclease/ATP-dependent helicase WRN (Homo sapiens), Q14191; WRN helicase unwinding, fluorescent forked duplex, kinetic; Potency, µM (titrated, usually from 114 µM), without a hit: top-dose activity change, negative = inhibition, hits mostly inhibitors; 0.46% of 360,000 active; AID 651768, 2012; further: on the % scale 0 is the no-effect control and ±100 the full control effect; nearly all actives have a fitted effect of over 55% in size
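Screening of the MLSMR collection measured strand separation of a quenched forked DNA duplex (100 nM) by 20 nM WRN with 2 mM ATP, all final. Compounds were preincubated with enzyme 15 min at room temperature.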
Pol kappa inh: qHTS for Inhibitors of Polymerase Kappa | purified Pol kappa, fluorescent DNA synthesis assay, 10 min | Potency, µM (titrated, usually from 107 µM), for the others: at the highest dose activity, negative = inhibition, usual class: inhibitors | 0.53% of 400,000 active | AID 588579, 2011; further: on the % scale 0 is the no-effect control and ±100 the full control effect
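Inhibition of 10 nM Pol kappa is measured by a fluorescent read-out at 0 and 10 min following addition of 50 nM substrate (final), with a 15-min room-temperature compound preincubation.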
POLH inh: qHTS for Inhibitors of Polymerase Eta. AID 588591, 2011. 1.2% of 390,000 active. DNA polymerase eta (Homo sapiens), Q9Y253. Potency, µM (series often up to 114 µM), for the others: top-dose activity change, negative = inhibition, usual class: inhibitors. recombinant Pol eta, fluorescent DNA replication assay; further: on the % scale 0 is the no-effect control and ±100 the full control effect
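Pol eta at 10 nM preincubated with compounds 15 min at room temperature; reaction started with fluorescent substrate (50 nM final) and read kinetically at 0 and 10 min.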
FEN1 inh: qHTS Assay for the Inhibitors of Human Flap endonuclease 1 (FEN1). P39748. Recombinant FEN1 flap cleavage, fluorescence, 15 min. Potency, µM (doses to about 114 µM), without a hit: at the highest dose activity change, negative = inhibition, actives largely listed as inhibitors. 0.35% of 390,000 active. AID 588795, 2011; further: on the % scale 0 is the no-effect control and ±100 the full control effect; nearly all actives have a fitted effect of over 65% in size
Target sequence (P39748 whole entry, looked up): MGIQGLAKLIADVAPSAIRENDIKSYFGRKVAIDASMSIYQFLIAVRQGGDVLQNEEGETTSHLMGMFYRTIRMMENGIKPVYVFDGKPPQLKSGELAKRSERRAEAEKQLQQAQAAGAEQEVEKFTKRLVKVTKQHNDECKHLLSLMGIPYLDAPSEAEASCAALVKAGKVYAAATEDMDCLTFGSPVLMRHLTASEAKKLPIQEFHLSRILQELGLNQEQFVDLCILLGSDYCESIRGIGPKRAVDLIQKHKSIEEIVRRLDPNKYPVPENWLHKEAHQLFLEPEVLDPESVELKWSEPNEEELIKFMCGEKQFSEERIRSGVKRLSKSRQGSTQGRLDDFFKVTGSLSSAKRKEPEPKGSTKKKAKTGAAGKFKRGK
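FEN1 at 10 nM preincubated with compounds 15 min at room temperature, then flap DNA substrate added at 50 nM final. Signal read at 0 and 15 min; concentration-response fitted with four-parameter Hill equation.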
POLI inh: qHTS for Inhibitors of Polymerase Iota | DNA polymerase iota (Homo sapiens), Q9UNA4 | Pol iota fluorescent replication assay, 10 min | Potency, µM (top dose mostly 115 µM), inactives show at the top dose activity, negative = inhibition, hits mostly inhibitors | 1% of 390,000 active | AID 588590, 2011
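Fluorescent replication assay read twice, at 0 min and 10 min after adding 50 nM (final) substrate. Enzyme (10 nM) and compounds were first incubated 15 min at room temperature; enzyme-free buffer wells were negative controls.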
TbPGK inh: qHTS for inhibitors of Phosphogylcerate Kinase: Hit Validation Screen. TbPGK coupled GAPDH assay, Kinase-Glo luminescence. shares compounds with Pol kappa inh. Potency, µM (highest dose often 57.5 µM), without a hit: at the highest dose activity change, negative = inhibition, usual class: inhibitors. 79% of 500 active; further: on the % scale 0 is the no-effect control and ±100 the full control effect; nearly all actives have a fitted effect of over 65% in size
POLI cherry-pick: qHTS for Inhibitors of Polymerase Iota: Confirmatory Assay for Cherry-picked Compounds; Potency, µM, hits mostly inhibitors; 77% of 1,500 active; Pol iota primer extension, TAMRA/BHQ fluorescence; AID 720496, 2013; shares compounds with Pol kappa inh
The depositor's hits bear a star; [ ] = dose if it differs, or a comment. An excerpt weighted towards active compounds, which were near 2.4% of everything screened. The call rests on the fitted dose curve; in most records, active means well fitted curve in the direction sought with a large enough effect; inconclusive means small, poorly fitted or top-dose-only effect, or another doubt; inactive means no such curve, though single readings can be large; an effect the other way counts as inactive or inconclusive. Potency means the concentration at half of the fitted maximal effect.

Results for Cc1ccnc(NC(=O)c2ccc3c(c2)OCO3)c1 ?
Pol beta inh: 2.9%; WRN helicase inh: 8.6%; Pol kappa inh: -9.6%; POLH inh: -1.9%; FEN1 inh: -1.2%; POLI inh: 140.2%; TbPGK inh: 20.6µM*

How did O=C(COC(=O)c1c2c(nc3ccccc13)/C(=C/c1cccc([N+](=O)[O-])c1)CCC2)NC1CCS(=O)(=O)C1 (configuration not stated) do in these assays?
Pol beta inh: 1.7%; WRN helicase inh: -31.6%; Pol kappa inh: -20.5%; POLH inh: -10.9%; FEN1 inh: 0.6%; POLI inh: 5.4%

Results for O=C(CC1SCCNC1=O)NCc1ccccc1 (configuration not stated) ?
WRN helicase inh: 23.8%; POLH inh: -0.6%

What do the screens show for `Cc1ccc(S(=O)(=O)C(CNC(=O)COc2ccccc2)c2cccs2)cc1` (configuration not stated)?
Pol beta inh: 12.6µM*; Pol kappa inh: -7.3%[60.1 µM]; POLH inh: -14.0%; FEN1 inh: -10.1%; POLI inh: 1.1%; TbPGK inh: inconclusive

What do the screens show for `C/C(=N\NC(=O)c1ccccc1NC(=O)c1ccc(Cl)cc1)c1ccncc1`?
Pol beta inh: 4.0%; WRN helicase inh: -0.7%; Pol kappa inh: -1.8%; POLH inh: -17.0%; FEN1 inh: -1.6%; POLI inh: 50.5%; TbPGK inh: 6.51µM*

Results for Cn1c(N=Nc2ccccc2)nc2ccccc21 ?
Pol beta inh: -29.1%; WRN helicase inh: -12.2%; Pol kappa inh: -8.5%; POLH inh: -6.3%; FEN1 inh: -13.8%; POLI inh: 13.6%; TbPGK inh: 13µM*

What do the screens show for `COc1cc(/C=N/NC(=O)c2ccncc2)ccc1OC(C)=O`?
Pol beta inh: 27.9%; WRN helicase inh: -0.9%; Pol kappa inh: 4.6%; POLH inh: -12.7%; FEN1 inh: 0.9%; POLI inh: -0.1%

Results for CCCCNS(=O)(=O)c1ccc2nc(NC(=O)c3cccnc3)sc2c1 ?
Pol beta inh: -18.0%; Pol kappa inh: -6.6%[60.1 µM]; POLH inh: 50.1µM*; FEN1 inh: -9.9%; POLI inh: 14.4%; TbPGK inh: inconclusive

How did N[C@H](C(=O)O)[C@H](Cc1ccccc1)C(=O)O do in these assays?
Pol kappa inh: 7.4%[60.1 µM]

Results for O=C(c1cc(-c2cccc(Cl)c2)on1)N1CCCCCC1 ?
Pol beta inh: 3.8%; WRN helicase inh: -33.8%; Pol kappa inh: -4.7%; POLH inh: -10.7%; FEN1 inh: 0.2%; POLI inh: 31.5%

Results for C#CCOCCOCCOCCNc1nc(N2CCN(C(=O)[C@H](CCC(=O)O)n3cc(C(N)Cc4ccc(O)cc4)nn3)CC2)nc(N2CCN(C(=O)[C@H](Cc3cc4ccccc4[nH]3)n3cc(C(N)CC(C)C)nn3)CC2)n1 (some centres not stated) ?
Pol beta inh: -6.0%

Results for CSC1=NC2(CCN(C(=O)NC3CCCCC3)CC2)N=C1c1ccc(C)c(C)c1 ?
Pol beta inh: 11.2%; Pol kappa inh: -6.6%; POLH inh: -7.2%; FEN1 inh: -7.0%; POLI inh: 11.3%

Results for COc1cccc(C(=O)O/N=C(\N)c2ccccn2)c1 ?
Pol beta inh: 15.6%; WRN helicase inh: 2.7%; Pol kappa inh: -5.7%; POLH inh: -1.4%; FEN1 inh: -1.8%; POLI inh: -9.8%; TbPGK inh: 14.6µM*

Results for COc1ccc(C(=O)N2CCC3(CCN(Cc4ccccc4OC)CC3)CC2)cc1 ?
Pol kappa inh: 6.9%[60.1 µM]

Results for CN(C)c1ccc(CN(C(=O)/C=C/c2ccco2)C2CCS(=O)(=O)C2)cc1 (configuration not stated) ?
Pol beta inh: 29.8%; WRN helicase inh: -27.9%; Pol kappa inh: -3.6%; POLH inh: -1.7%; FEN1 inh: 5.0%; POLI inh: 166.9%

How did Cc1ccc(Cl)cc1NC(=O)Nc1cn(CC(C)C)c(=O)c2ccccc12 do in these assays?
Pol beta inh: 7.4%; Pol kappa inh: -21.5%; POLH inh: 22.4µM*; FEN1 inh: 7.8%; POLI inh: inconclusive; TbPGK inh: 3.5%

What do the screens show for `O=C(O)CCCNC(=O)/C=C/c1ccco1`?
Pol beta inh: 2.82µM*; WRN helicase inh: -29.6%; Pol kappa inh: 50.1µM*; POLH inh: 3.98µM*; FEN1 inh: inconclusive; POLI inh: inconclusive; TbPGK inh: inconclusive

How did CC(NC(=O)C1CCN(CCOc2ccc(Cl)cc2)CC1)c1cccc2ccccc12 (configuration not stated) do in these assays?
WRN helicase inh: 5.8%

Results for O=C(NC(Cc1ccccc1)C(=O)O)/C(=C\c1ccco1)NC(=O)c1ccco1 (configuration not stated) ?
Pol beta inh: inconclusive; WRN helicase inh: -11.9%; Pol kappa inh: -19.4%; POLH inh: -21.2%; FEN1 inh: -0.2%; POLI inh: 45.0%

How did Oc1ccccc1/C=N/Nc1nn[nH]n1 do in these assays?
Pol beta inh: -1.6%; WRN helicase inh: 6.2%; Pol kappa inh: 5.8%; POLH inh: -4.8%; FEN1 inh: 12.7%; POLI inh: 30.6%

How did CCc1nnc(NS(=O)(=O)c2ccc(NC(=O)c3ccc([N+](=O)[O-])s3)cc2)s1 do in these assays?
WRN helicase inh: -6.6%; POLH inh: inconclusive
